Experiment [1] can be described thus: Primary qHTS for Huh7 cytotoxicity: counterscreen for inhibitors of MERS-S pseudotyped particle cell entry (AID 1479147).
Experiment [2] is described as follows: Primary qHTS for inhibitors of MERS-S pseudo-typed particle cell entry (AID 1479149). Also: nearly all actives have a fitted effect of over 60% in size. Also: potency is read from the fitted curve at half-maximal effect. As to activity change, negative = inhibition: % is scaled to controls: 0 for no effect and ±100 for the full control effect. For orientation: Quantitative high-throughput screening tests each substance at several concentrations.
The nature of experiment [3]: Primary qHTS for Vero E6 cytotoxicity: counterscreen for inhibitors of SARS-S pseudo-typed particle cell entry (AID 1479150).
Experiment [4] can be described thus: Cytotoxicity counterscreen for inhibitors of SARS-CoV-2 cell entry (AID 1645845). Also: nearly all actives have a fitted effect of over 50% in size. The method, boiled down: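 Expi293F/hACE2 cells seeded overnight; cpd pin-transferred in DMSO, 1 h preincubation, + media, 48 h 37 C 5% CO2; ATPLite 1step luminescence; normalized to cells and no cells.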
(The purpose of a counterscreen is to sort out artefacts and off-target activity.)

Experiment [5] is described as follows: Primary qHTS to identify inhibitors of SARS-CoV-2 cell entry (AID 1645846). Also: nearly all actives have a fitted effect of over 45% in size. Also: potency is read from the fitted curve at half-maximal effect. In outline: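 Luminescence readout (Bright-Glo luciferase) 48 h after pseudoparticle addition. HEK293-ACE2 cells, 1500/well; compound pre-incubation 1 h; Normalized to spike PP and bald PP.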
Experiment [6] in a line: Primary qHTS for inhibitors of La Crosse Virus (LACV) - induced cell death in SH-SY5Y cells (AID 1508616; active = well fitted curve in the direction sought with a large enough effect; an effect the other way counts as inactive or inconclusive;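 also: top concentration of the series differs between compounds; 0% = infected DMSO wells and 100% = uninfected DMSO wells; higher means more rescue of cells from virus-induced death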). The method, boiled down: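 Luminescent ATP readout (ATPLite 1step, 5 min room temperature) measured rescue from LACV-induced death after 6 days of infection at 0.01 MOI; normalized to infected DMSO wells and uninfected DMSO wells.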
Experiment [7] deals with Calcium and integrin-binding protein 1 (Homo sapiens) (UniProt Q99828). Briefly: Primary qHTS for Identification of Calcium Integrin Binding Protein 1 (CIB1) Competitor (AID 1508620; active = well fitted curve in the direction sought with a large enough effect; an effect the other way counts as inactive or inconclusive;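 also: GST tagged CIB1 binding a fluorescein labelled alphaIIb integrin peptide tracer; top concentration of the series differs between compounds; % is scaled to controls: 0 for no effect and ±100 for the full control effect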). In outline:
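Fluorescence polarization competition: CIB1-GST (1 uM final) preincubated with compound 15 min at room temperature, then FITC-labeled alphaIIb peptide (100 nM final) added for another 15 min. Polarization read at Ex 480/Em 540.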

The nature of experiment [8]: Primary qHTS for small molecule stabilizers of the endoplasmic reticulum resident proteome: Secreted ER Calcium Modulated Protein (SERCaMP) assay (AID 1508630; active = well fitted curve in the direction sought with a large enough effect; an effect the other way counts as inactive or inconclusive; also: % is scaled to controls: 0 for no effect and ±100 for the full control effect). The method, boiled down:
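GLuc-SERCaMP-expressing SH-SY5Y cells, pretreated 16 h with compound, are challenged with thapsigargin to empty ER calcium stores; after 4 h, coelenterazine is added directly to the medium and luminescence is imaged.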

The nature of experiment [9]: A High-Content qHTS Against Drug Library for the Identification of Small Molecules that Inhibit DYT1 Early Onset Primary Dystonia-Associated Cell Pathology (AID 1645839). In outline:
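Readout: %pathology, the punctate EGFP-TorsinA distribution from imaging, as the primary channel and cell count as the toxicity counterscreen. HEK293 Flp-In cells expressing delE TorsinA were induced with tetracycline and treated with compound for 48 h.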

The target of experiment [10] is Cytochrome P450 2D6 (Homo sapiens) (UniProt P10635). Briefly: Cytochrome P450 family 2 subfamily D member 6 (CYP2D6) small molecule antagonists: luciferase biochemical (cell-free) qHTS assay (AID 1645840; active = well fitted curve in the direction sought with a large enough effect in the repeat runs; an effect the other way counts as inactive or inconclusive; also: potency is read from the fitted curve at half-maximal effect; nearly all actives have a fitted effect of over 55% in size). The method, boiled down:
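P450-Glo luminescent screen: recombinant CYP2D6 enzyme–proluciferin substrate mix preincubated with compound 10 min at room temperature, then NADPH regeneration added for 1 h at room temperature. Detection reagent added for 20 min; luciferin light read as relative luminescence units.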

The target in experiment [11] is Cytochrome P450 2C9 (Homo sapiens) (UniProt P11712). Briefly: Cytochrome P450 family 2 subfamily C member 9 (CYP2C9) small molecule antagonists: luciferase biochemical (cell-free) qHTS assay (AID 1645842; active = well fitted curve in the direction sought with a large enough effect in the repeat runs; an effect the other way counts as inactive or inconclusive; also: potency is read from the fitted curve at half-maximal effect; nearly all actives have a fitted effect of over 55% in size). In outline:
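Luminescence, after 20 min with luciferin detection reagent, reflected CYP2C9 turnover during a 1 h NADPH-driven reaction at 37C. Enzyme-substrate mix contained 0.4% bovine serum albumin and was preincubated with compound 10 min at room temperature.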

The nature of experiment [12]: VSVG counterscreen qHTS to identify inhibitors of SARS-CoV-2 cell entry (AID 1645847). Also: nearly all actives have a fitted effect of over 65% in size. Also: potency is read from the fitted curve at half-maximal effect. As to activity change, negative = inhibition: % is scaled to controls: 0 for no effect and ±100 for the full control effect. The method, boiled down: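 HEK293-ACE2 cells (Expi293F stably expressing human ACE2) were pretreated with compound for 1 h at 37 °C, then infected with MLV-based VSV-G pseudotyped particles for 48 h. Luciferase luminescence was normalized to VSV-G PP and bald PP wells.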
Where [13] appears, read: activity change, negative = inhibition: at 57.1 µM (top of the series) unless noted.

Where “and” joins values, the source holds several entries; their conditions need not be identical. Equal entries are not always repeated. Records with an inconclusive call do not appear. More than one record can exist for a structure, and the calls need not agree. Calls of active or inactive are those of the source. Unless noted, calls follow the shape of the full dose curve.

Sequence of Cytochrome P450 2C9 (Homo sapiens) (P11712 whole entry, looked up): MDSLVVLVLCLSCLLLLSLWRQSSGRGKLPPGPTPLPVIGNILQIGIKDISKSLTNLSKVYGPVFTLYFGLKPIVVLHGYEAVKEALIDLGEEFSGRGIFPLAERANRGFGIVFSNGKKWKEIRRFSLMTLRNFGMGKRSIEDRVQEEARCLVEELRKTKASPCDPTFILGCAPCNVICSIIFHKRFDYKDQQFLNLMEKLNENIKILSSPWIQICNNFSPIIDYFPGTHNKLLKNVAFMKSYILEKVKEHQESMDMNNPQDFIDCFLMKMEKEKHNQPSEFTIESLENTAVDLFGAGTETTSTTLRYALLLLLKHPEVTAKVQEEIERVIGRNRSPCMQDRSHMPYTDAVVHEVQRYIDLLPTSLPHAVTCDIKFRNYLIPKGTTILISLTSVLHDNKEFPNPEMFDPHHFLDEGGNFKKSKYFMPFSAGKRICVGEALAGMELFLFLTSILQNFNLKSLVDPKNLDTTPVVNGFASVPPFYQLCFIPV
Sequence of Calcium and integrin-binding protein 1 (Homo sapiens) (Q99828 whole entry, looked up): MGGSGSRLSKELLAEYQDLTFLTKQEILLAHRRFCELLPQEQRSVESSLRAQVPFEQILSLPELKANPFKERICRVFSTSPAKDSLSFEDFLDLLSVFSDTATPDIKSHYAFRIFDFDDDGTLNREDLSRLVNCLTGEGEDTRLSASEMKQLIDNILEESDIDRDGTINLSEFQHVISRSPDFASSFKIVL
Sequence of Cytochrome P450 2D6 (Homo sapiens) (P10635 whole entry, looked up): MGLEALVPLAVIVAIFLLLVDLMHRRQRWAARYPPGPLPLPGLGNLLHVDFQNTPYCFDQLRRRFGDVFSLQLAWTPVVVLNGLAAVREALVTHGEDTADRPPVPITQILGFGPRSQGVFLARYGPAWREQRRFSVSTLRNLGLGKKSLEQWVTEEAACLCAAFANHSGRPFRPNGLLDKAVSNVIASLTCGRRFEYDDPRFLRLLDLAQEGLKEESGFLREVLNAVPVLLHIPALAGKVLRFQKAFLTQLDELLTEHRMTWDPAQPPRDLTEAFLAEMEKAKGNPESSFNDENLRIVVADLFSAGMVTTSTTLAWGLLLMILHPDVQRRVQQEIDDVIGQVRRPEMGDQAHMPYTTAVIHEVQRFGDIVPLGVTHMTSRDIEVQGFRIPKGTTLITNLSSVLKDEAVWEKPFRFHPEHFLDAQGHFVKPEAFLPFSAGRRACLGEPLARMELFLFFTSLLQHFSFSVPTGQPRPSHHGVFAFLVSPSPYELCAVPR

With `CCN(CC)CCNC(=O)c1cc(Cl)c(N)cc1OC`, the Potency entry in experiment [1], in experiment [2], in [3], in [4] and in experiment [5] (setting [13]) was “inactive” throughout.
Consider `O=C(O)c1cn(C2CC2)c2cc(N3CCNCC3)c(F)cc2c1=O`, for which the activity change, negative = inhibition is -1.6% in experiment [5] (SARS-CoV-2 pseudovirus cell entry assay, luminescence, at 11.3 µM (top of the series)) and 4.56% in [5] (SARS-CoV-2 pseudovirus cell entry assay, luminescence, at 57.1 µM (top of the series)).
As to `CN(C)[C@@H]1C(=O)C(C(N)=O)=C(O)[C@@]2(O)C(=O)C3=C(O)c4c(O)ccc(Cl)c4[C@@H](O)[C@H]3C[C@@H]12`, the Potency result in experiment [1], in [2], in [3] and in experiment [5] (setting [13]) was “inactive” throughout.
For `CC(C)(C)CC(C)(C)c1ccc(O)cc1`, the Potency entry in experiment [1], in [2], in experiment [6], in experiment [7] and in experiment [9] was “inactive” in each case. Besides, the result in experiment [8] was inactive. Moreover, the Potency in experiment [10] is 36.6 µM (active); in experiment [11] it was 11.9 µM (active) and 15.5 µM (active).
As to `O=C1CCc2ccc(OCCCCN3CCN(c4cccc(Cl)c4Cl)CC3)cc2N1`, the Potency entry in experiment [1] and in experiment [3] was “inactive” each time. In addition, the Potency in experiment [2] was 11.2 µM (active); in experiment [12] it was 13.6 µM (active).
For `CCN(CCO)CCCC(C)Nc1ccnc2cc(Cl)ccc12` (centres undefined), the outcome in experiment [1] was “inactive [at 5.34 µM]”; in experiment [3], “inactive [at 5.34 µM]”; in experiment [5] (setting [13]) it was “inactive [at 5.25 µM]”. Further, the activity change, negative = inhibition in [2] is 3.49% [at 5.34 µM] (inactive); in experiment [5] (setting [13]), -16.5% [at 5.25 µM].
For the molecule `NC12CC3CC(CC(C3)C1)C2`, the Potency entry in experiment [1], in [2], in experiment [3] and in experiment [5] (setting [13]) was “inactive” throughout. The activity change, negative = inhibition in [5] (setting [13]) was -26.7%.
For the molecule `CC(C)c1c(C(=O)Nc2ccccc2)c(-c2ccccc2)c(-c2ccc(F)cc2)n1CC[C@@H](O)C[C@@H](O)CC(=O)O`, the Potency result in experiment [1], in experiment [2] and in experiment [4] was “inactive” in each case.
With `CN(C)c1nc(N(C)C)nc(N(C)C)n1`, the Potency result in [1], in experiment [2], in experiment [3] and in [5] (setting [13]) was “inactive” throughout. The activity change, negative = inhibition in experiment [5] (setting [13]) was -16.8%.
For `O=C(OC1C[C@H]2CC[C@@H](C1)[N+]21CCCC1)C(O)(c1ccccc1)c1ccccc1` (some centres undefined), the Potency result in [1], in experiment [2] and in experiment [3] was “inactive” throughout. In addition, the activity change, negative = inhibition in [5] (setting [13]) was -4.34%.
As to `CCc1c2c(nc3ccc(OC(=O)N4CCC(N5CCCCC5)CC4)cc13)-c1cc3c(c(=O)n1C2)COC(=O)[C@]3(O)CC`, the Potency result in experiment [1], in experiment [3] and in [4] was “inactive” throughout. For the same molecule, the Potency in [2] was 10 µM (active); in [5] (setting [13]), 0.891 µM (active); in experiment [12] it was 0.171 µM (active). The activity change, negative = inhibition in experiment [5] (setting [13]) was -95.5%.
With `CNC1(C)C2CCC(C2)C1(C)C` (centres undefined), the Potency result in [1], in experiment [2], in [3] and in experiment [5] (setting [13]) was “inactive” in each case.
Take `Nc1nnc(-c2cccc(Cl)c2Cl)c(N)n1`: the Potency entry in experiment [1], in experiment [2], in [3] and in experiment [5] (setting [13]) was “inactive” throughout.
Regarding `Nc1nc(F)nc2c1ncn2[C@@H]1O[C@H](CO)[C@@H](O)[C@@H]1O`, the Potency entry in [1], in experiment [2] and in experiment [3] was “inactive” throughout. Also, in experiment [5] (setting [13]), the activity change, negative = inhibition was 3.89% and -17.8%.
For `CCCc1cc(=O)[nH]c(=S)[nH]1`, the Potency result in experiment [1], in [2], in [3], in [4], in experiment [5] (setting [13]) and in experiment [12] was “inactive” each time. The activity change, negative = inhibition in experiment [5] (setting [13]) is -37.3%.
Consider `COc1ccc(-c2cc(=S)ss2)cc1`, for which the Potency result in experiment [1], in [2] and in experiment [4] was “inactive” throughout.
In the case of `O=C1NC(c2ccccc2)(c2ccccc2)C(=O)N1COP(=O)(O)O`, the Potency entry in experiment [1], in experiment [2] and in experiment [3] was “inactive” in each case. Further, the activity change, negative = inhibition in experiment [5] (setting [13]) is -4.89%.
With `COC(c1ccccc1)(c1ccccc1)[C@H](Oc1nc(C)cc(C)n1)C(=O)O`, the Potency entry in [1], in experiment [2], in experiment [3], in [4], in [5] (setting [13]) and in [12] was “inactive” each time. Further, in experiment [5] (setting [13]), the activity change, negative = inhibition was -34.8%.
Take `CC1=NS(=O)(=O)c2cc(Cl)ccc2N1`: the Potency result in experiment [1], in experiment [2], in [3] and in [5] (setting [13]) was “inactive” in each case.
Turning to `COC(=O)Nc1nc2ccc(C(=O)c3ccccc3)cc2[nH]1`, the Potency result in experiment [1], in [2], in [3] and in experiment [4] was “inactive” in each case. Further, in [5] (setting [13]), the activity change, negative = inhibition is -67.2% and -34.4%. Moreover, the Potency in experiment [12] is 1.52 µM (active).
For `COC(=O)C1=C(C)NC(C)=C(C(=O)OC(C)C)C1c1cccc2nonc12` (centres undefined), the Potency result in experiment [1], in experiment [2], in experiment [3] and in experiment [5] (setting [13]) was “inactive” throughout.
As to `Cc1nc(-c2ccc(OCC(C)C)c(C#N)c2)sc1C(=O)O`, the Potency entry in experiment [1], in experiment [2], in experiment [4] and in experiment [5] (setting [13]) was “inactive” throughout.
On to `CC[C@]1(O)C[C@@H]2CN(CCc3c([nH]c4ccccc34)[C@@](C(=O)OC)(c3cc4c(cc3OC)N(C)[C@H]3[C@@](O)(C(=O)OC)[C@H](OC(C)=O)[C@]5(CC)C=CCN6CC[C@]43[C@@H]65)C2)C1`, for which the Potency entry in [1], in experiment [2], in experiment [3] and in experiment [4] was “inactive” throughout. For the same molecule, in experiment [5] (setting [13]), the activity change, negative = inhibition is -82.9%. For the same molecule, the Potency in experiment [12] is 0.0341 µM (active).
On to `C=C(CC)C(=O)c1ccc(OCC(=O)O)c(Cl)c1Cl`, for which the Potency entry in [1], in [2], in experiment [3] and in experiment [4] was “inactive” throughout. The Potency in [5] (setting [13]) is 17.8 µM (active); in experiment [12], 1.92 µM (active).
Consider `CC(=O)OCC(CCn1cnc2cnc(N)nc21)COC(C)=O`, for which the Potency result in [1], in [2] and in [3] was “inactive” throughout. The activity change, negative = inhibition in [5] (setting [13]) is -14.3% and -5.75%.

Values taken from PubChem BioAssay (NCATS).
